In PubChem BioAssay:
Calls of active or inactive are those of the source. Unless noted, how the calls were made is not given here.

Assays:
[1] = resazurin metabolic signal in HepG2 cells – cell-based, resazurin fluorescence, 24 h, PK04 Diversity Set, profiling panel (AID 1172); settings: HepG2 viability, higher = more signal; further: test concentration not given here
[2] = budding yeast growth changes without added modifier – OD600, strain BY4716, 24 h, basal condition, primary screen (AID 1173); settings: S. cerevisiae BY4716 growth, OD600, 24 h; higher = more signal, called active from +8 up or from −8 down
[3] = viability profiling in MM1S myeloma cells – cell-based, resazurin fluorescence, basal, 24 h, PK04 Diversity Set, profiling panel (AID 1174); settings: higher = more signal, called active from +8 up or from −8 down;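 further: MM1S multiple myeloma cell line; test concentration not given here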
[4] = molecular target: Dihydroorotate dehydrogenase (quinone), mitochondrial (Plasmodium falciparum (isolate 3D7)) (UniProt Q08210); experiment: inhibition of P. falciparum DHODH – biochemical, C-terminal His tag, absorbance 600 nm, primary screen (AID 1175); settings: PfDHODH enzyme, DCIP absorbance 600 nm; higher = more signal, called active from +8 up or from −8 down;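 further: recombinant parasite enzyme with a five histidine tag at its C terminus; test concentration not given here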
Dihydroorotate dehydrogenase (quinone), mitochondrial (Plasmodium falciparum (isolate 3D7)), sequence (Q08210 whole entry, looked up): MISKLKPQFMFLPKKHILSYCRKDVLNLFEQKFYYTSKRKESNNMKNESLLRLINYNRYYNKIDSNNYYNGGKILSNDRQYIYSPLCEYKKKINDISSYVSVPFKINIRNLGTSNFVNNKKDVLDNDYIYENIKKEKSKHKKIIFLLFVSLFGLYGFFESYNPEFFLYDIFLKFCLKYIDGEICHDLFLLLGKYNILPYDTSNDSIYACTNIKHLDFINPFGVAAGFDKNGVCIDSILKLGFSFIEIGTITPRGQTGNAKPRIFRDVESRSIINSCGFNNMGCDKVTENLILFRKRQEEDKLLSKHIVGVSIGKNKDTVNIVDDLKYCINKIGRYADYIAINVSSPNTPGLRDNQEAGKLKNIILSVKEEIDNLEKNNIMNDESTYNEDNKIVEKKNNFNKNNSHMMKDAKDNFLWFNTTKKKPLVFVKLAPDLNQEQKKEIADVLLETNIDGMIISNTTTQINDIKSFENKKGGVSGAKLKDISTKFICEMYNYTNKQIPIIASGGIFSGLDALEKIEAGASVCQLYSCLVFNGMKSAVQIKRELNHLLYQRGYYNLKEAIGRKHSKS

[5] = inhibition of PAO1 biofilm formation – strain PAO1, LB-PBS medium, absorbance 600 nm, primary screen (AID 1176); further: test concentration not given here; settings: P. aeruginosa PAO1 growth/biofilm, A600, 12 h; higher = more signal
[6] = growth modulation of vineyard yeast isolate – strain RM11-1a, OD600, basal, 24 h, primary screen (AID 1177);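 further: cultures grown under basal conditions with no added stressor; test concentration not given here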; settings: S. cerevisiae RM11-1a growth, OD600, 24 h; higher = more signal, called active from +8 up or from −8 down
[7] = growth of efflux-deficient E. coli DRC39 – strain DRC39, OD650, 24 h, E. coli filamentation inducers, primary screen (AID 1178);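 further: growth measured as culture turbidity by optical density at 650 nm; test concentration not given here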; settings: E. coli DRC39 acrAB, higher = more signal, called active from +8 up or from −8 down
[8] = growth of efflux-deficient E. coli DRC39 – strain DRC39, OD650, 48 h, E. coli filamentation inducers, primary screen (AID 1179);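 further: screen aims at cell division blockers that make cells filament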; settings: E. coli DRC39 delta-acrAB growth, higher = more signal, called active from +8 up or from −8 down
[9] = viability profiling in RPMI8226 myeloma cells – cell-based, resazurin fluorescence, basal, 24 h, PK04 Diversity Set, profiling panel (AID 1180); settings: higher = more signal;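 further: RPMI8826 multiple myeloma cell line at 5000 cells per well; test concentration not given here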
[10] = molecular target: E3 ubiquitin-protein ligase XIAP (Homo sapiens) (UniProt P98170); experiment: small molecules binding XIAP protein – biophysical, small-molecule microarray, fluorescence 635 nm, primary screen (AID 1181); settings: higher = more signal;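 further: score merges 667 nm emission and signal to noise over triplicate slides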
E3 ubiquitin-protein ligase XIAP (Homo sapiens), sequence (P98170 whole entry, looked up): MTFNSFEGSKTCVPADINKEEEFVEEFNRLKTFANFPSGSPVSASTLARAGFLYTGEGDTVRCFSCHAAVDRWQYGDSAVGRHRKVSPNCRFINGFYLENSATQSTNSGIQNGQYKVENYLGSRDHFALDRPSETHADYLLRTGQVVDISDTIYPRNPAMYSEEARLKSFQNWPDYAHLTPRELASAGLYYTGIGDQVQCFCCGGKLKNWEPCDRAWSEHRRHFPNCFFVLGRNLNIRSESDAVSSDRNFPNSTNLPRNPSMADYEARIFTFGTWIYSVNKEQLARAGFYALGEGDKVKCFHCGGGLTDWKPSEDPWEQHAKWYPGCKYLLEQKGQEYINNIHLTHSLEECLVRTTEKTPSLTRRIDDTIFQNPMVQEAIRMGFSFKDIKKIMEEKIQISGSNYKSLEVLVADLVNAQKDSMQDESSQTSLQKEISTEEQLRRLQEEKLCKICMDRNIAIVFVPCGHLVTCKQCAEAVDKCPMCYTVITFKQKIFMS

Compound | z-score [1] | z-score [2] | z-score [3] | composite z-score [4] | z-score [5] | z-score [6] | z-score [7] | z-score [8] | z-score [9] | composite z-score [10]
[N-]=[N+]=NCc1ccccc1[C@@H]1OC(c2ccc(OCCCO)cc2)=N[C@]1(Cc1ccccc1)C(=O)NCC(O)CO (stereo not given in full) | 0.597 | -0.293 (inactive) | -0.869 (inactive) | -0.0408 (inactive) | 1.35 (inactive) | -0.0888 (inactive) | -0.151 (inactive) | -0.465 (inactive) | -0.665 | -0.0294
CCC[C@@H]1C[C@@]1(CCC)[C@@H](NC(=O)c1ccccc1)c1cccc(Cl)c1 | -0.141 | 1.74 (inactive) | 0.208 (inactive) | 0.249 (inactive) | -0.195 (inactive) | 2.26 (inactive) | -0.557 (inactive) | -0.514 (inactive) | 1.09 | -0.0326
C[C@H]1C2[C@H](Cc3ccccc3)NC(=O)[C@]23C(=O)N[C@H](Cc2ccccc2)C(=O)N2CCC[C@H]2C(=O)NC/C=C\C/C=C/C3[C@@H]2O[C@]12C (stereo not given in full) | 0.696 | -1.96 (inactive) | 1.22 (inactive) | -1.51 (inactive) | 1.01 (inactive) | -0.835 (inactive) | 1.11 (inactive) | -0.0988 (inactive) | 1.19 | 0.091
CCOC(=O)C[C@H]1[C@H](OC(=O)c2ccc(C(=O)c3ccccc3)cc2)[C@@H](NC(=O)CC(C)C)c2cc(OCCCO)ccc2N1C(=O)c1ccc2ccccc2n1 | 0.85 | 1.1 (inactive) | -0.469 (inactive) | -0.888 (inactive) | 0.453 (inactive) | 0.8 (inactive) | -0.0708 (inactive) | 0.648 (inactive) | -0.0956 | -0.102
O=C1C[C@@](C(=O)NCCN2CCOCC2)(c2ccc([N+](=O)[O-])cc2)[C@@H](c2ccc(CO)cc2)N1CC12CC3CC(CC(C3)C1)C2 | -2.48 | -11.2 (active) | -3.17 (inactive) | -0.601 (inactive) | 0.733 (inactive) | 1.77 (inactive) | -0.924 (inactive) | -1.66 (inactive) | -3.82 | -0.182
CCCCC(CC)C(O)C1C=CC2C(=O)N(Cc3ccccc3)C(=O)C2N1n1cnnc1 (stereo not given) | -0.661 | 0.374 (inactive) | -0.763 (inactive) | -0.495 (inactive) | -0.445 (inactive) | -0.666 (inactive) | -1.03 (inactive) | -1.46 (inactive) | -1.01 | 0.0228
CC(C)N1C(=O)C[C@@](C(=O)NCC(F)(F)F)(c2ccc([N+](=O)[O-])cc2)[C@H]1c1ccc(CO)cc1 | -0.228 | -0.957 (inactive) | 1.26 (inactive) | -0.297 (inactive) | 0.255 (inactive) | -1.09 (inactive) | 0.818 (inactive) | 0.629 (inactive) | 0.939 | -0.0448
CC(C)CNC(=O)[C@@]1(Cc2ccccc2I)c2ccccc2C(=O)N(C2CCCCC2)[C@H]1c1ccc(CO)cc1 | -0.462 | 0.408 (inactive) | -0.424 (inactive) | 0.193 (inactive) | 0.348 (inactive) | -0.199 (inactive) | -0.113 (inactive) | -0.0397 (inactive) | -0.124 | -0.0789
CC#CC(=O)Oc1ccccc1C=CC(=O)OCC | 1.86 | -10.4 (active) | 0.302 (inactive) | -0.155 (inactive) | 1.21 (inactive) | -1.34 (inactive) | 0.23 (inactive) | 0.51 (inactive) | 0.485 | -0.162
C=CCOC(=O)[C@H]1[C@@H]2C(=O)O[C@@H](c3ccccc3)[C@@H](c3ccccc3)N2[C@@H](c2ccc(OCCOC(=O)[C@H]3C[C@H]4C(=O)N[C@@H](CCCC[N+](C)(C)C)C(=O)N4[C@H]3c3ccc(O)cc3)cc2)[C@]12C(=O)Nc1ccc(I)cc12 | -0.427 | -0.154 (inactive) | -0.13 (inactive) | -0.24 (inactive) | -0.379 (inactive) | 0.0102 (inactive) | -0.873 (inactive) | -0.473 (inactive) | -0.078 | 2.28
CC(C)N1C(=O)c2ccccc2[C@](C)(C(=O)NCCN2CCOCC2)[C@@H]1c1ccc(CO)cc1 | 0.0412 | 0.567 (inactive) | -0.139 (inactive) | 1.11 (inactive) | 0.484 (inactive) | 1.41 (inactive) | -0.0268 (inactive) | -0.582 (inactive) | -0.44 | 0.126
COC(=O)[C@@]1(Cc2ccc(OC)cc2)[C@H]2c3cc(C(=O)N4CCCC4)n(Cc4ccc(C)c(F)c4F)c3C[C@H]2CN1C(=O)c1ccccc1 | 0.273 | 1.9 (inactive) | -1.4 (inactive) | 0.104 (inactive) | -0.843 (inactive) | 1.41 (inactive) | 0.35 (inactive) | -0.237 (inactive) | -1.59 | 0.0683
C=CCNC(=O)[C@@H]1[C@H]2C(=O)O[C@H](c3ccccc3)[C@H](c3ccccc3)N2[C@H](c2ccc(O)cc2)[C@@]12C(=O)Nc1ccc(C#CCNC(N)=O)cc12 | -0.361 | 0.295 (inactive) | 0.194 (inactive) | -0.433 (inactive) | 0.0485 (inactive) | 0.24 (inactive) | -0.0851 (inactive) | -0.124 (inactive) | 0.221 | -0.33
